Compound activity (PubChem)
PostGolgi ctrl = inhibits growth of the yeast control strain. efflux-deficient yeast background strain, growth absorbance A615, 16 h. inhibition, % at 10 µM. 98,000 tested, 5% active
CYP2C19 inhib = blocks human cytochrome P450 2C19; P33261; CYP2C19 Supersomes, luciferin-H EGE luminescence, 30 min; inhibition, % at 5 µM; 96,000 tested, 21% active; AID 778;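 active = CYP2C19 inhibition above a set limit at 5 µM in the primary screen, cut at about 50% in these data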;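 note: plate controls were negative control wells for no effect and 2.5 mM tranylcypromine positive control for full effect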
CYP2C9 inh = inhibitors of human CYP2C9. P11712. CYP2C9 Supersomes, luciferin-H conversion, luminescence. inhibition, % at 5 µM. 96,000 tested, 20% active. AID 777;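 active = blocking of liver enzyme CYP2C9 beyond about 50% at 5 µM, limit read from the data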
Target sequence (P11712 whole entry, looked up): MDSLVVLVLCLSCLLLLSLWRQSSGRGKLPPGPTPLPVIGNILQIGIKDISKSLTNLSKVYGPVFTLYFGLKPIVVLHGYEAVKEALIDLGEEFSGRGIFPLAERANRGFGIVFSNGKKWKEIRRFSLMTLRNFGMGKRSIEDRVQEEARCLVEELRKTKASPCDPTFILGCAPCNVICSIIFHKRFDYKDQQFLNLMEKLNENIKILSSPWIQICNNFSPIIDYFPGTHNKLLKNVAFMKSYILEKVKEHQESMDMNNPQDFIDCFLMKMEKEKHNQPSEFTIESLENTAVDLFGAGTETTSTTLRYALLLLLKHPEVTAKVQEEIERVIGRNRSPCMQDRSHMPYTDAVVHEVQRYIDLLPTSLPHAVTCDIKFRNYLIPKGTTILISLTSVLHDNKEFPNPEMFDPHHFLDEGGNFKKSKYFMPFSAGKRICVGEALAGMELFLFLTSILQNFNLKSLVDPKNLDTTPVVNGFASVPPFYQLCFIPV
PostGolgi yeast = growth inhibition of a yeast mutant, post-Golgi transport screen; post-Golgi transport phenotypic cell assay; inhibition, % at 10 µM; 98,000 tested, 0.9% active; AID 739;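 note: yeast cells grown in 1536-well plates; yeast grown about 18 h at 30C before absorbance read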
CYP2C19 act = increases human CYP2C19 enzyme activity. 96,000 tested, under 10 active. recombinant CYP2C19, luciferin-H EGE luminescence; hits give high values; 0 = fully inhibited enzyme, 1 = untreated enzyme. activation factor at 5 µM;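 active = activation factor of at least 2 at 5 µM in the primary screen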;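 note: 0 = wells with 2.5 mM tranylcypromine and 1 = vehicle-only wells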
CYP2C9 act = CYP2C9 (human) activation; P11712; recombinant CYP2C9, luciferin-H conversion, luminescence; hits give high values; factor 1 = untreated enzyme, 0 = blocked; activation factor at 5 µM; 96,000 tested, 1.4% active; AID 1024;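 active = activation factor of 2 or more for CYP2C9 at a 5 µM dose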;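 note: 0 = sulfaphenazole-blocked wells and 1 = vehicle-only wells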
Starred values were filed as active, the others as inactive; x = no result given. An excerpt weighted towards active compounds, which were near 32% of everything screened. Cut-off read from the data, not from the text of the source, unless noted: active = inhibition above about 30%; inactive = the rest.

SMILES | PostGolgi ctrl | CYP2C19 inhib | CYP2C9 inh | PostGolgi yeast | CYP2C19 act | CYP2C9 act
Cc1onc(-c2ccccc2Cl)c1C(=O)N/N=C(\N)COc1ccc(Cl)cc1 | 22 | 0 | 34 | -7 | 1 | 0.7
CC(/C=C/c1ccc2c(c1)OCO2)=N\NC(=O)c1cccc([N+](=O)[O-])c1 | -3 | 0 | 9 | 1 | 1 | 0.9
O=C(N/N=C/C=C/c1ccccc1)c1cc2c(ccc3ccccc32)o1 | 10 | -5 | -10 | 1 | 1.1 | 1.1
COc1ccc2c(c1)CCc1c(C(=O)NCCN3CCOCC3)noc1-2 | 4 | 4 | 2 | 2 | 1 | 1
CCOC(=O)C1CCN(C(=O)CCNC(=O)c2cc(OC)c(OC)c(OC)c2)CC1 | 1 | -13 | 1 | 5 | 1.1 | 1
COc1cccc2c1C(=O)O/C2=C/c1ccc2c(c1)OCO2 | 8 | 62* | 55* | 0 | 0.4 | 0.5
Cc1cc(C)cc(N(CC(=O)N2CCC(C)CC2)S(C)(=O)=O)c1 | 8 | 13 | -123 | 2 | 0.9 | 2.2*
O=S(=O)(Cc1ccc(Cl)cc1)N1CCCC1 | 21 | 93* | 7 | 2 | 0.1 | 0.9
Cc1ccc(S(=O)(=O)/N=C(\Sc2ccccc2)c2ccccc2)cc1 | 0 | 34 | 62* | 2 | 0.7 | 0.4
Cc1cc(C)n2c(SCC(=O)Nc3cc(C)on3)nnc2n1 | 5 | x | x | 1 | x | x
COc1cc(C(=O)Nc2nnc(-c3sccc3C)s2)cc(OC)c1OC | 36* | -12 | -19 | 0 | 1.1 | 1.2
O=C1C(Nc2ccccc2)=C(N2CCCCC2)C(=O)c2ccccc21 | 9 | 68* | 50 | 10 | 0.3 | 0.5
Cc1nc2c(sc3nc4c(cc32)COC(C)(C)C4)c(=O)n1Cc1ccccc1 | 7 | 28 | 40 | -3 | 0.7 | 0.6
CN(C)C(/C=C/Nc1ccc(F)cc1)=C(C#N)C#N | 12 | 59* | 32 | -1 | 0.4 | 0.7
CCc1ccc(NC(=O)N(Cc2cccnc2)Cc2ccco2)cc1 | -2 | 98* | 87* | 0 | 0 | 0.1
O=C(CC1(O)C(=O)Nc2ccccc21)c1cccnc1 (centres undefined) | -2 | 0 | 0 | 11 | 1 | 1
COc1cc(CN2CCN(S(=O)(=O)c3ccc(NC(C)=O)cc3)CC2)cc(OC)c1O | 6 | 10 | 35 | 2 | 0.9 | 0.6
Cc1ccc(C)c(S(=O)(=O)N2CCN(CC(=O)Nc3cc(C)on3)CC2)c1 | -2 | 12 | -127 | 3 | 0.9 | 2.3*
CC1CCN(C(=O)c2ccccc2NC(=O)c2cccc(S(=O)(=O)N3CCOCC3)c2)CC1 | -5 | 17 | 25 | -12 | 0.8 | 0.8
O=C(Nc1ccncc1)c1cc(F)cc(F)c1 | 3 | 86* | 41 | -2 | 0.1 | 0.6
CC1=CC(C)C2C(=O)N(CCCN(C)C)C(=O)C2C1 (centres undefined) | 6 | -3 | -9 | -10 | 1 | 1.1
CC1=NN(C(=O)c2cccc(Cn3nc(C)c([N+](=O)[O-])c3C)c2)C(O)(C(F)(F)F)C1 (centres undefined) | -3 | 47 | 70* | 1 | 0.5 | 0.3
C=CCn1c(C(CCC(C)C)CC(C)(C)O)n[nH]c1=S (centres undefined) | 1 | 73* | 23 | 17 | 0.3 | 0.8
COC(=O)c1sccc1NC(=O)CSc1ccccc1NS(=O)(=O)c1ccccc1Cl | 14 | 4 | 87* | 0 | 1 | 0.1
COc1ccc(-c2c(S(=O)(=O)c3ccccc3)cnn2-c2ccccc2)cc1 | 23 | 97* | 51* | -5 | 0 | 0.5
COc1cccc(OC)c1C(=O)N1CCN(Cc2ccc3c(c2)OCO3)CC1 | -2 | 57* | 61* | -5 | 0.4 | 0.4
CCOC(=O)c1cnc2c(C)cccc2c1NCc1ccco1 | 27 | 47 | 49 | -13 | 0.5 | 0.5
CC1(C)OC(=O)C(=NNc2ccc(Cl)cc2)C(=O)O1 | 9 | 7 | 18 | 1 | 0.9 | 0.8
N#CC1=C2SCN(Cc3ccccc3)CN2C(=O)CC1c1cccs1 (centres undefined) | 17 | 51* | 60* | -13 | 0.5 | 0.4
COC(=O)CC1SC(=O)NC1=Nc1cccc(C)c1 (centres undefined) | 15 | 12 | 12 | 7 | 0.9 | 0.9
